# In PubChem BioAssay (NCI):
# Several values for one entry are separate records, joined by “and”; a condition that tells them apart may be missing. Equal values may be shown once. Compounds without any hit were thinned out: in the full panel of roughly 83,000, 20% have a hit.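 How to read the values: 0–100, growth inhibition (40 = 60% inhibited); 0, no net growth; -100 to 0, cell death (-40 = 40% of starting cells died; -100 = all dead).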 Activity calls are given as the source filed them. How the source made its calls: active means growth percent below 10; inactive means the rest.
# Tested on: SN12C renal
# Test: NCI-60 one-dose screen, 48 h (100 = growth as untreated, 0 = no growth, -100 = all killed)
# Details: 10 µM unless noted
row,SMILES,growth
1,CCCCN(CCCC)CCCCCCCCCCO,107% (inactive)
2,O=[N+]([O-])c1cc(-c2ccccc2)c(O)c([N+](=O)[O-])c1,73.7% (inactive)
3,c1csc(-c2[nH]nc3c2CCc2ccccc2-3)c1,93.5% (inactive)

# Tested on: TK-10 renal
# Test: as above
# Details: 10 µM unless noted
row,SMILES,growth
1,CC1(C)CCC[C@]2(C)[C@@H](C=O)C(C=O)=CC[C@@H]12,-6.19% [100 µM] (active) and -33.3% [100 µM] (active)
2,CC1=C(Cl)C[C@@H](/C(C)=C\Cl)O[C@@]1(O)C(Br)Br,101% [100 µM] (inactive) and -87.5% [100 µM] (active)
3,CC1=CC[C@@H]2[C@@H](CC[C@@]2(C)O)C(C)(C)[C@H]1CC[C@@H]1[C@@]2(C)CC[C@@H](O)C(C)(C)O[C@@H]2CC[C@]1(C)O,12.5% [100 µM] (inactive) and -92.2% [100 µM] (active)
4,CC(C)(C)N/N=C(/Cc1nc2c3c(ccc2[nH]c1=O)C(=O)c1ccccc1C3=O)C(=O)NC1=C(Cl)C(=O)c2ccccc2C1=O,59.3% [100 µM] (inactive) and -41.1% [100 µM] (active)
5,Cc1ccc(/C=N/Nc2cc(C)c3cccc(C)c3n2)s1,-67.1% [100 µM] (active) and -100% [100 µM] (active)
6,C=C(CO)C(=O)OC1CC(=C)C2CC(O)C(C)C2C2OC(=O)C(=C)C12 (configuration not stated),103% [100 µM] (inactive) and -92% [100 µM] (active)
7,COc1ccc2nc3c4c(nccc4c2c1)-c1ncccc1C3=O,-90.7% [50 µM] (active) and -100% [50 µM] (active)
8,CC1=CC[C@@H]2[C@@H](CC[C@@]2(C)O)C(C)(C)[C@H]1CC[C@@H]1[C@@]2(C)CCC(=O)C(C)(C)O[C@@H]2CC[C@]1(C)O,10.2% [100 µM] (inactive) and -99.3% [100 µM] (active)
9,COc1c(/C=C/C=O)cc2c(c1OC)OCO2,-2.29% [100 µM] (active) and -52.3% [100 µM] (active)
10,Cc1ccc(NC(=S)C#N)cc1Cl,7.58% [100 µM] (active) and -53.9% [100 µM] (active)
11,C=C(C)C1CC2(C)C(C)CC(O)CC2C(OC(=O)C=C(C)C)C1O (configuration not stated),17.2% [100 µM] (inactive) and 48.8% [100 µM] (inactive)
12,CCOc1cc2c(cc1O)/C(=N\OC)C[C@@H]1[C@@H]2CC[C@]2(C)[C@@H](O)CC[C@@H]12,-12.5% [100 µM] (active) and -99.5% [100 µM] (active)
13,Fc1cccc(F)c1C1SCc2nc3cc4ccccc4cc3n21 (configuration not stated),27% [100 µM] (inactive) and 34.3% [100 µM] (inactive)
14,CN1CCc2cc3c(c4c2C1C(O)c1ccccc1-4)OCO3 (configuration not stated),9.4% [100 µM] (active) and -86.5% [100 µM] (active)
15,O=C(/C=C/c1ccccc1)CCC1C(=O)c2ccccc2C1=O,105% [100 µM] (inactive) and 77.6% [100 µM] (inactive)
16,N=C1C(=N)c2ccccc2-c2ccccc21,51.2% [100 µM] (inactive) and 3.24% [100 µM] (active)
17,C=C1C(=O)OC2CC3(C)CCCC(C)C3=CC12 (configuration not stated),-100% [100 µM] (active) and -97% [100 µM] (active)
18,C=c1c2ccccc2oc2nc3[nH]c(N)c(C#N)c(N)c3c(=N)c12,43.9% [100 µM] (inactive) and -12.1% [100 µM] (active)
19,COC(=O)[C@]1(C)CCC[C@@]2(C)[C@@H]3C[C@@H]4[C@H]5C[C@@]3(CC[C@@H]21)C[C@@]45C,-88.2% [100 µM] (active) and -65.7% [100 µM] (active)
20,CCCCN(CCCC)CCCCCCCCCCO,93.6% (inactive)
21,CCOc1ccc(NC(=O)/C(=N\N)C(C(=O)OC)c2nc3ccc(Cl)cc3[nH]c2=O)cc1 (configuration not stated),128% [100 µM] (inactive) and 85.6% [100 µM] (inactive)
22,S=C1NC2=C(COc3ccccc32)C(c2ccc(Cl)cc2)N1 (configuration not stated),-3.55% [100 µM] (active) and -100% [100 µM] (active)
23,Cc1c2c(c(C)c3c[n+](C)ccc13)Oc1ccccc1O2,-2.16% [100 µM] (active) and -100% [100 µM] (active)
24,O=[N+]([O-])c1cc(-c2ccccc2)c(O)c([N+](=O)[O-])c1,89.2% (inactive)
